Results filed as inconclusive are left out. Active and inactive are the calls of the source. Rule for the calls, unless noted: active = hit-call score of the fitted dose curve at least 0.9, where 1 is the maximum; inactive = score below 0.9.
Assays:
[1] = ATG_AP_2_CIS: Attagene CIS-FACTORIAL HepG2 Assay for human Activator Protein 2 (AP-2) (AID 2282932); settings: HepG2 AP-2 cis-reporter, Attagene transcription factor profiling; actives raise or lower the signal
In short: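 Assay in transfected HepG2 with promoter-regulated reporters, 24 h incubation after dosing. Signal is reporter mRNA fluorescence (RT-PCR, capillary electrophoresis), analysed for both increases and decreases relative to DMSO controls.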

[2] = ATG_M_61_CIS: Attagene CIS-FACTORIAL HepG2 Assay for M61 Transcription Factor (Internal Marker) (AID 2282937); settings: HepG2 Attagene CIS-FACTORIAL M61 internal marker reporter; actives raise or lower the signal
In short: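 Readout is reporter mRNA by RT-PCR, fluorescent primer extension and capillary electrophoresis, with gain or loss fitted relative to DMSO. Transfected HepG2 cells carrying endogenous-TF-driven cis reporters were exposed to chemicals for 24 hours.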

[3] = ATG_EGR_CIS: Attagene CIS-FACTORIAL HepG2 Assay for human Early Growth Response 1 (EGR1) (AID 2282938); settings: HepG2 Attagene CIS-FACTORIAL EGR reporter mRNA; actives raise or lower the signal
In short: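 After 24 h compound exposure, RNA from reporter-transfected HepG2 cells was reverse-transcribed, PCR-amplified, fluorescently labelled and resolved by capillary electrophoresis. EGR1 reporter transcript changes, up or down, were fitted against DMSO, reflecting endogenous transcription-factor activity.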

[4] = ATG_Ets_CIS: Attagene CIS-FACTORIAL HepG2 Assay for human Erythroblast Transformation Specific (ETS) (AID 2282941); settings: HepG2 ETS cis-reporter transcription, actives raise or lower the signal
In short: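 Endogenous transcription factor activity read as reporter mRNA via RT-PCR and capillary electrophoresis, with gain or loss fitted bidirectionally against DMSO. Human HepG2 liver cells, transiently transfected CIS reporter constructs, 24 h exposure.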

[5] = target: Hepatocyte nuclear factor 3-beta (Homo sapiens) (UniProt Q9Y261); experiment: ATG_FoxA2_CIS: Attagene CIS-FACTORIAL HepG2 Assay for human Forkhead box A2 (FOXA2) (AID 2282942); settings: HepG2 cis-reporter transcription factor activity, 24 h; actives raise or lower the signal
Hepatocyte nuclear factor 3-beta (Homo sapiens), sequence (Q9Y261 whole entry, looked up): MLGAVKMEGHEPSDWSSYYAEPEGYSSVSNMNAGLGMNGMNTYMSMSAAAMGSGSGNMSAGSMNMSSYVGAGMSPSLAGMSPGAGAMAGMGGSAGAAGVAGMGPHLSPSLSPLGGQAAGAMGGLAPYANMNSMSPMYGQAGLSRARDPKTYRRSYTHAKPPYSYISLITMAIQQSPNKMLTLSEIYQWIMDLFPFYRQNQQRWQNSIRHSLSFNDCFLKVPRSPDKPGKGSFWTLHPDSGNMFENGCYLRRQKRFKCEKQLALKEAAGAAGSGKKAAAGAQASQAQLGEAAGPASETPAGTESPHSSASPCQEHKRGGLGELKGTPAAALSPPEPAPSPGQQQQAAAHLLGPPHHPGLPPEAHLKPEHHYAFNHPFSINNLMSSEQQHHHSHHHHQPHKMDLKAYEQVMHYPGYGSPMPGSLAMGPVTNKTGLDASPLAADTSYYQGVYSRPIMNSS
In short: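 Endogenous transcription factor activity is captured via cis-element-driven reporter transcripts in transfected HepG2. Total RNA taken at 24 h post-dosing; labelled RT-PCR products resolved by capillary electrophoresis. Gain or loss fitted versus DMSO.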

[6] = ATG_FoxO_CIS: Attagene CIS-FACTORIAL HepG2 Assay for human Forkhead box O (FoxO) (AID 2282943); settings: HepG2 Attagene cis-reporter, FoxO element, mRNA; actives raise or lower the signal
In short: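 24 h chemical exposure, HepG2 with transient cis-MRTU transfection. RNA extraction, oligo(dT) RT, reporter-specific PCR, primer-extension labelling, HpaI digestion, CE fragment analysis; bidirectional fit, DMSO baseline.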

[7] = target: Hypoxia-inducible factor 1-alpha (Homo sapiens) (UniProt Q16665); experiment: ATG_HIF1a_CIS: Attagene CIS-FACTORIAL HepG2 Assay for human Hypoxia Inducible Factor 1 (HIF1A) (AID 2282951); settings: HepG2 Attagene cis-factorial HIF1a reporter transcription; actives raise or lower the signal
Hypoxia-inducible factor 1-alpha (Homo sapiens), sequence (Q16665 whole entry, looked up): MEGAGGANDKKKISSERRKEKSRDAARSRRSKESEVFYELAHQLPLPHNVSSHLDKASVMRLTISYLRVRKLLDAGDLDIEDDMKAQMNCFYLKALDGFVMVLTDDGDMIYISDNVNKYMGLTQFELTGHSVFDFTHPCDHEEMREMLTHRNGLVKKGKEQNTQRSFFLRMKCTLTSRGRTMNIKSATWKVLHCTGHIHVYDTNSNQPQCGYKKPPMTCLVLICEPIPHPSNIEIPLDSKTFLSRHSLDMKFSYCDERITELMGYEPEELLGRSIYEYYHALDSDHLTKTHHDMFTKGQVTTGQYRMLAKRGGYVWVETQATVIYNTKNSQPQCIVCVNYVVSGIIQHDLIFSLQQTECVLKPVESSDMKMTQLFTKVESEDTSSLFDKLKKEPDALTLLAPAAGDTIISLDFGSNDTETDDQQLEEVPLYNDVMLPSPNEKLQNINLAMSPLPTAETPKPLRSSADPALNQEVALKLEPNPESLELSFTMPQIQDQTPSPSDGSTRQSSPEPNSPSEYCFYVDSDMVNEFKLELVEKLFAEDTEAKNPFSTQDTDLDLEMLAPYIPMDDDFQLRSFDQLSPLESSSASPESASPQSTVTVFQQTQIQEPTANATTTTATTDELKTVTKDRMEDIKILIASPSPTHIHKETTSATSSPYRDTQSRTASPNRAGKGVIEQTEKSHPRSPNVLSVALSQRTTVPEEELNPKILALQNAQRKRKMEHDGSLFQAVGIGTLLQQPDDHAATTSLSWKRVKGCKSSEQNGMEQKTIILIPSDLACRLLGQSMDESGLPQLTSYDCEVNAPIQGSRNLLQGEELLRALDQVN
In short: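 Activity is fitted in both directions relative to DMSO. Reporter transcripts are read by RT-PCR, fluorescent primer extension and capillary electrophoresis after 24 h chemical treatment. The cells are HepG2 carrying transiently transfected cis-element-driven reporter units responding to endogenous factors.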

[8] = ATG_TGFb_CIS: Attagene CIS-FACTORIAL HepG2 Assay for human Transforming Growth Factor (TGF) (AID 2282967); settings: HepG2 Attagene CIS TGFb reporter, mRNA transcription; actives raise or lower the signal
In short: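 HepG2 cells transiently transfected with cis-promoter-driven multiplexed reporter units; 24 h compound exposure. Reporter mRNA measured by RT-PCR, 6-FAM labeling, HpaI digestion and capillary electrophoresis; bidirectional fit versus DMSO baseline.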

[9] = ATG_VDRE_CIS: Attagene CIS-FACTORIAL HepG2 Assay for human Vitamin D Receptor Element (VDRE) (AID 2282968); settings: HepG2 VDRE cis-reporter transcription, actives raise or lower the signal
In short: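 Transfected HepG2 reporter cells, chemical treatment 24 h. RNA isolated, cDNA amplified with reporter-specific primers, products analysed by capillary electrophoresis. Endpoint fitted in both directions versus DMSO.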

[10] = target: X-box-binding protein 1 (Homo sapiens) (UniProt P17861); experiment: ATG_Xbp1_CIS: Attagene CIS-FACTORIAL HepG2 Assay for human X-box Binding Protein 1 (XBP1) (AID 2282972); settings: HepG2 XBP1 cis-element reporter, Attagene multiplex; actives raise or lower the signal
X-box-binding protein 1 (Homo sapiens), sequence (P17861 whole entry, looked up): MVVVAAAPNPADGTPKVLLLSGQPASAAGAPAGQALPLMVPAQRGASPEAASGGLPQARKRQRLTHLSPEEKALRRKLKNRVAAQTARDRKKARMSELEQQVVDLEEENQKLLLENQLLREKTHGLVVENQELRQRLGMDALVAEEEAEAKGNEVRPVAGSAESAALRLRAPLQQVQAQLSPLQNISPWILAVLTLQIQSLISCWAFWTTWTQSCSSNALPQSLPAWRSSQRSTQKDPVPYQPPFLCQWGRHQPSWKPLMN
In short: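 Reporter transcripts were quantified by RT-PCR with fluorescent primer extension and capillary electrophoresis after 24 h chemical exposure. Cells: transiently transfected HepG2 carrying cis-regulated reporter constructs; data fitted bidirectionally relative to DMSO.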

[11] = target: Transcriptional activator Myb (Homo sapiens) (UniProt P10242); experiment: ATG_Myb_CIS: Attagene CIS-FACTORIAL HepG2 Assay for human Myeloblastosis (Myb) Proto-Oncogene Transcription Factor (AID 2282986); settings: HepG2 Attagene CIS-FACTORIAL Myb reporter transcription; actives raise or lower the signal
Transcriptional activator Myb (Homo sapiens), sequence (P10242 whole entry, looked up): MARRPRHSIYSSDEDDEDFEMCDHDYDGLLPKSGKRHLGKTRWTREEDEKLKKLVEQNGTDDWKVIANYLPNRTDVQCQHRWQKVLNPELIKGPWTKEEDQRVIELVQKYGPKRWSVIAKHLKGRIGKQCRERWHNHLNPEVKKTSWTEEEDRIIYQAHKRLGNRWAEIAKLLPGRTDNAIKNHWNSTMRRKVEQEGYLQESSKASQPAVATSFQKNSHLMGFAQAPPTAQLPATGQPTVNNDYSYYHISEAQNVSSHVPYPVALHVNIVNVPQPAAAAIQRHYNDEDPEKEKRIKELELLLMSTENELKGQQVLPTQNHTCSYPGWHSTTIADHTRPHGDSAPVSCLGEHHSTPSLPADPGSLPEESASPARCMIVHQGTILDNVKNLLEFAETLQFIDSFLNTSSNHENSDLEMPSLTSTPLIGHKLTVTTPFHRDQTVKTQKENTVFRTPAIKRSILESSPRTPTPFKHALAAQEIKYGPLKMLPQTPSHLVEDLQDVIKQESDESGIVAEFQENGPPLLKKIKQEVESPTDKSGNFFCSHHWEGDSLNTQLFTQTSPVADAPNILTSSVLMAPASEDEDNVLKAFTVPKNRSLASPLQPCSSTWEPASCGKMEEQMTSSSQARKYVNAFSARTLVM
In short: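 Reporter mRNA is quantified by RT-PCR and capillary electrophoresis 24 h after dosing HepG2 cells transfected with cis-regulated reporter units, which track endogenous transcription factor activity. Gain and loss of signal are fitted versus DMSO baseline.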

[12] = target: Nuclear respiratory factor 1 (Homo sapiens) (UniProt Q16656); experiment: ATG_NRF1_CIS: Attagene CIS-FACTORIAL HepG2 Assay for human Nuclear Respiratory Factor 1 (NRF1) Orphan Gene (AID 2282987); settings: HepG2 NRF1 cis-element reporter, Attagene multiplex; actives raise or lower the signal
Nuclear respiratory factor 1 (Homo sapiens), sequence (Q16656 whole entry, looked up): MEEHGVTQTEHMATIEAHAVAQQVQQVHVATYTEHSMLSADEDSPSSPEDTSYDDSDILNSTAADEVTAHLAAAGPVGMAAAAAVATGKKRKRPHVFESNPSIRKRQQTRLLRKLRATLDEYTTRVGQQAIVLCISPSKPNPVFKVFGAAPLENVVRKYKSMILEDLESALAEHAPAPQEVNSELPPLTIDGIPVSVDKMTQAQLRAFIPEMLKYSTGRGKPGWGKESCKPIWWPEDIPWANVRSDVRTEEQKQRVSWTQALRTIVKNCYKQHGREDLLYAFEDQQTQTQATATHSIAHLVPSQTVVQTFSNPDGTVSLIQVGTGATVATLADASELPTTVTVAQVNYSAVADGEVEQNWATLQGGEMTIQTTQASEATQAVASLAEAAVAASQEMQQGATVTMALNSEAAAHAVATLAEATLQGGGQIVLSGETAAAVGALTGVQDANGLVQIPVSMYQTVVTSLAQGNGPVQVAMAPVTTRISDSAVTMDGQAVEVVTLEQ
In short: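 Endogenous NRF1-driven reporter transcription in transfected HepG2 cells after 24 h treatment. Readout: RT-PCR products, 6-FAM labelled and resolved by capillary electrophoresis; changes fitted both directions relative to DMSO.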

[13] = ATG_NFI_CIS: Attagene CIS-FACTORIAL HepG2 Assay for human Nuclear Factor I (NFI) (AID 2282989); settings: HepG2 cis-regulatory reporter, NFI response element transcription; actives raise or lower the signal
In short: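 HepG2 cells transiently transfected with cis-element-driven multiplexed reporter transcription units, dosed for 24 h. Reporter mRNA quantified by RT-PCR, fluorescent labelling, HpaI digestion and capillary electrophoresis; bidirectional fit versus DMSO baseline.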

[14] = target: Myc proto-oncogene protein (Homo sapiens) (UniProt P01106); experiment: ATG_Myc_CIS: Attagene CIS-FACTORIAL HepG2 Assay for human Myelocytomatosis (Myc) Proto-Oncogene Transcription Factor (AID 2282990); settings: HepG2, Attagene cis-reporter transcription factor activity; actives raise or lower the signal
Myc proto-oncogene protein (Homo sapiens), sequence (P01106 whole entry, looked up): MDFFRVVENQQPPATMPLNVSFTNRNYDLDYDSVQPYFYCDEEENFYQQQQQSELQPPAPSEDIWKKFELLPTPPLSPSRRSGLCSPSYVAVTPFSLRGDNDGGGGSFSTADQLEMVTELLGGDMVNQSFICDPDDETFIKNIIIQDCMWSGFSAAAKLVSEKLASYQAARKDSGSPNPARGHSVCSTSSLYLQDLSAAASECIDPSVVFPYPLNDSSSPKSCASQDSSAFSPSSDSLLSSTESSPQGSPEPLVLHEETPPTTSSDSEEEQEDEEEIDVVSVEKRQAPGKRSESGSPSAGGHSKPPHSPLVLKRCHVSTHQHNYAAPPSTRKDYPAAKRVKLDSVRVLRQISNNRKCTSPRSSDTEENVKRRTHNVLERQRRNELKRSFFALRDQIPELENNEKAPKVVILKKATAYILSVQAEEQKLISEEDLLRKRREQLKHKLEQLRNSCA
In short: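 DMSO-normalised, bidirectionally fitted reporter mRNA signal. HepG2 cells transfected with cis reporter constructs, treated 24 h; transcripts detected by RT-PCR, 6-FAM primer extension and CE.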

[15] = target: Cellular tumor antigen p53 (Homo sapiens) (UniProt P04637); experiment: ATG_p53_CIS: Attagene CIS-FACTORIAL HepG2 Assay for human p53 Transcription Factor (AID 2282994); settings: HepG2 p53 cis-element reporter, Attagene mRNA; actives raise or lower the signal
Cellular tumor antigen p53 (Homo sapiens), sequence (P04637 whole entry, looked up): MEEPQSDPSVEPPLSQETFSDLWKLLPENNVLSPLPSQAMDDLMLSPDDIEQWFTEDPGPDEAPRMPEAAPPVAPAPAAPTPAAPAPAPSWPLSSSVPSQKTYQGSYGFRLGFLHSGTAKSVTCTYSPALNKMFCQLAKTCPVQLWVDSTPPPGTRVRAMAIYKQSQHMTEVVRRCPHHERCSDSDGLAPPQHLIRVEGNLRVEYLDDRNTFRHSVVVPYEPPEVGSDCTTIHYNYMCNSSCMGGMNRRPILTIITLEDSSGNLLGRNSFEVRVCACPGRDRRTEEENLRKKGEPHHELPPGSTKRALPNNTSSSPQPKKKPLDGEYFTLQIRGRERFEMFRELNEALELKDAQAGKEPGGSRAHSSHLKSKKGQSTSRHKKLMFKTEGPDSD
In short: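 Endogenous p53 activity read in transiently transfected HepG2 from a cis-element-driven reporter transcript after 24 h exposure. RNA reverse-transcribed, PCR-amplified, fluorescently labelled and sized by capillary electrophoresis; gain or loss fitted against DMSO baseline.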

[16] = target: Nuclear receptor subfamily 1 group I member 2 (Homo sapiens) (UniProt O75469); experiment: ATG_PXR_TRANS: Attagene TRANS-FACTORIAL HepG2 Assay for human Pregnane X Receptor (PXR) (AID 2283008; active = hit-call score of the fitted dose curve at least 0.9, where 1 is the maximum)
Nuclear receptor subfamily 1 group I member 2 (Homo sapiens), sequence (O75469 whole entry, looked up, the tested form may be a part): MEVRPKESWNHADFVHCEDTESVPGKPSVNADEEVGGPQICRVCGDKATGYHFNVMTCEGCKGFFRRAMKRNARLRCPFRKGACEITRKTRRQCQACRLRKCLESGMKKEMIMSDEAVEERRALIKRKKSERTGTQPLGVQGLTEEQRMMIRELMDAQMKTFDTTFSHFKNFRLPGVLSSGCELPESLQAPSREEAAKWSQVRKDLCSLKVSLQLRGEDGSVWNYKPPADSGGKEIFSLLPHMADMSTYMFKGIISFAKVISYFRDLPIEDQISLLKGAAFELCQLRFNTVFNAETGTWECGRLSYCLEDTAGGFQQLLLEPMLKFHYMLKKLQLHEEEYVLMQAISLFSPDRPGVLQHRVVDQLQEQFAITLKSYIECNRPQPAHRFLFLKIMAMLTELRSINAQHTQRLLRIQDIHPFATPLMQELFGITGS
In short: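 Transactivation by exogenous PXR–GAL4 fusion measured as reporter transcript induction after 24 h compound treatment of transfected human HepG2 cells. Read-out via RT-PCR and capillary electrophoresis of labelled fragments, fitted upward relative to DMSO.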

[17] = ATG_XTT_Cytotoxicity: Cytotoxicity Assessment in the Attagene TRANS-FACTORIAL HepG2 Assay (AID 2283584; active = hit-call score of the fitted dose curve at least 0.9, where 1 is the maximum)
In short: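 24 h chemical exposure of reporter-transfected HepG2; XTT signal loss vs DMSO indicates cytotoxicity.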

[18] = target: Cellular tumor antigen p53 (Homo sapiens) (UniProt P04637); experiment: TOX21_p53_BLA_p2_ratio: Tox21 HCT-116 p53 Agonism Beta-lactamase Assay, Ratio, Phase 2 (AID 2283592; active = hit-call score of the fitted dose curve at least 0.9, where 1 is the maximum)
In short: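 DMSO-normalized, positive-direction endpoint derived from the 460 nm/530 nm FRET ratio in HCT116 p53 beta-lactamase reporter cells exposed 16 h at 37C and loaded with CCF4-AM for 2 h.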

[19] = ATG_RORE_CIS: Attagene CIS-FACTORIAL HepG2 Assay for human RAR-related Orphan Receptor Element (RORE) (AID 2282959); settings: HepG2 Attagene cis-factorial RORE reporter, mRNA; actives raise or lower the signal
In short: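 RORE reporter transcripts reflecting endogenous factor activity were read after 24 h compound exposure of transfected HepG2 cells, using reverse transcription, PCR, fluorescent labelling and capillary electrophoresis sizing. Gain or loss fitted against DMSO.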

[20] = target: Transcription factor E2F1 (Homo sapiens) (UniProt Q01094); experiment: ATG_E2F_CIS: Attagene CIS-FACTORIAL HepG2 Assay for human E2F Transcription Factor 1 (AID 2282935); settings: HepG2 Attagene cis-reporter, E2F reporter RNA transcripts; actives raise or lower the signal
Transcription factor E2F1 (Homo sapiens), sequence (Q01094 whole entry, looked up): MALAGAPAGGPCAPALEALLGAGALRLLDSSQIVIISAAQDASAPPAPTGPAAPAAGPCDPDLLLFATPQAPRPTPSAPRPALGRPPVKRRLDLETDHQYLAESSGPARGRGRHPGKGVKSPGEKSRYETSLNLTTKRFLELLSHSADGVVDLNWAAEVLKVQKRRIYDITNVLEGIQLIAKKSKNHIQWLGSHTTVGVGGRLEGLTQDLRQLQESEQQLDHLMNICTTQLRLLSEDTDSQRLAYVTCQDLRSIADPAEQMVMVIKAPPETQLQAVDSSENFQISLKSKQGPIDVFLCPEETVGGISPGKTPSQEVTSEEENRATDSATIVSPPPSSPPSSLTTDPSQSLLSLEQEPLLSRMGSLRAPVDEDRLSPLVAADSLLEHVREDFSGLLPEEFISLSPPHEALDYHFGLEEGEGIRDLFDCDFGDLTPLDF
In short: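 In this cis-factorial format, endogenous factor activity drives transfected reporters in HepG2; transcripts collected at 24 h are quantified by fluorescence after RT-PCR and capillary separation.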

Measured: outcome

CCCOCCC
inactive: [1] | [2] | [3] | [4] | [5] | [6] | [7] | [8] | [9] | [10] | [11] | [12] | [13] | [14] | [15] | [16] | [17] | [18]

CC(=O)Nc1c(I)c(NC(C)=O)c(I)c(C(=O)O)c1I
inactive: [1] | [3] | [5] | [19] | [8] | [10] | [11] | [12] | [13] | [14] | [17]

Cc1ccccc1S(=O)(=O)O
inactive: [1] | [20] | [2] | [5] | [7] | [19] | [8] | [10] | [11] | [12] | [13] | [14] | [15] | [17]

O=C(Oc1ccccc1)c1ccccc1
inactive: [1] | [2] | [3] | [4] | [5] | [6] | [7] | [19] | [8] | [10] | [11] | [12] | [13] | [14] | [16] | [17]

CCCC(=O)OC
inactive: [1] | [20] | [2] | [5] | [6] | [7] | [19] | [8] | [9] | [10] | [11] | [12] | [13] | [14] | [15] | [16] | [18]

Source: PubChem BioAssay (EPA / NIEHS)
